Shown are actives, neighbours in structure and some others; about 2.1% of the full set was active somewhere.
Abeta yeast res – qHTS for compounds that reverse cellular toxicity of Amyloid beta (A-beta) peptide in yeast: Primary Screen | Potency, µM (top dose mostly 46.1 µM), most hits filed as activators | yeast expressing A-beta42, growth rescue, OD600, 48 h; response scale: 0% DMSO, 100% iron-clioquinol control | actives 0.063% (n = 410,000); also: nearly all actives have a fitted effect of over 55% in size
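Yeast A-beta toxicity model in growth medium with pinned compounds, 48 h at 30 C; growth read as absorbance at 600 nm. Normalized to FeCl3/clioquinol equimolar mix (positive) and DMSO (negative).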
FUS suppressor – qHTS for Suppressors of FUS Proteinopathy: Primary screen using FUS-linked yeast assay. S. cerevisiae FUS-expressing, growth rescue, OD600, 24 h. Potency, µM (top dose mostly 76.6 µM), usual class: activators. actives 0.24% (n = 390,000). AID 1347120, 2019;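 also: plate controls were DMSO vehicle for no effect and reference control for full effect; nearly all actives have a fitted effect of over 55% in size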
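Galactose (2%) drives FUS expression in yeast precultured in raffinose; seeding density OD 0.005. Test compounds incubated 24hr at 30C and 99% humidity before absorbance at 600 nm was measured.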
TDP-43 yeast inh – qHTS of TDP-43 Inhibitors; TDP-43 expressing yeast growth rescue, BacTiter-Glo, 24 h; Potency, µM (titrated, usually from 46.1 µM), inactives show at the highest dose growth rescue (activation), actives largely listed as activators; actives 1.8% (n = 410,000); AID 652104, 2013; also: % of control where 0% means no effect; nearly all actives have a fitted effect of over 50% in size
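Growth rescue of TDP-43-toxic yeast measured as ATP luminescence (BacTiter-Glo). Cells grown to mid-log in raffinose, induced in galactose at OD600=0.02, exposed to compound 24 hr at 30 deg C.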
aSyn rescue – qHTS of alpha-syn Inhibitors; actives 0.14% (n = 370,000); AID 652106, 2013; Potency, µM (highest dose often 46.1 µM), for inactives: at the top dose growth rescue (activation), most hits filed as activators; Yeast expressing alpha-synuclein, growth rescue, BacTiter-Glo, 24 h; also: % of control where 0% means no effect; nearly all actives have a fitted effect of over 65% in size
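Readout is rescue of growth in alpha-synuclein-expressing yeast, so inhibitors of toxicity appear as activators. Growth after 24 hr at 30 deg C in galactose medium is quantified by luminescence.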
* = called active by the depositor; i = inactive; ? = inconclusive; · = no result given; [ ] = dose if it differs, or a comment. Calls follow the shape of the dose curve; as a rule, active = well fitted curve in the direction sought with a large enough effect; inconclusive = small, poorly fitted or top-dose-only effect, or another doubt; inactive = no such curve, though single readings can be large; an effect the other way counts as inactive or inconclusive. Potency is read from the fitted curve at half-maximal effect.

SMILES	Abeta yeast res	FUS suppressor	TDP-43 yeast inh	aSyn rescue
COc1ccc(-c2cc(-c3ccccc3O)[nH]n2)cc1OC	i	i	13µM*	11%
O=C(Nc1cc(Cl)cc(Cl)c1)c1cc(S(=O)(=O)NC2CCCC2)ccc1F	i	i	20µM*	·
Clc1ccc(OCc2nnnn2-c2ccccc2)cc1	i	·	13µM*	4%
CCC(=O)NC(=S)NNC(=O)c1ccc([N+](=O)[O-])cc1	i	i	?	10%
Cc1ccc(Cn2cc(CCC(=O)NC3CCC(C)CC3)c3ccccc32)cc1 (stereo not given)	i	i	1%	·
O=C(Nc1cccc([N+](=O)[O-])c1)N1CCCc2ccccc21	i	i	11µM*	-5%
CCOC(=O)Cn1c2ccc(C)cc2c2nc(C)sc21	i	i	16µM*	-8%
COc1cc(Nc2cccc(-c3ccccc3)n2)cc(OC)c1OC	i	i	32µM*	5%
O=C1c2[nH]nc(-c3ccccc3O)c2C(c2ccc(Cl)cc2)N1CCc1ccccc1 (stereo not given)	i	i	16%	·
COC(=O)c1scc(-c2ccc(C)cc2)c1S(=O)(=O)Nc1cccc(C(F)(F)F)c1	i	i	-6%	·
O=C(CBr)c1ccc(Oc2ccc(C(=O)C[n+]3ccccc3Cl)cc2)cc1	·	·	·	5%
O=C(NCc1ccc(C(F)(F)F)cc1)c1ccc(-c2cccnc2)c2ccoc12	i	?	13µM*	-5%
CC(C)(C)C(=O)Nc1nnc(COc2ccc(Cl)cc2)s1	?	i	11µM*	26%
CC(=O)Nc1nc(-c2cccs2)cs1	i	i	16%	0%
COC(=O)[C@]1(C)N[C@H](CN(C)S(=O)(=O)c2ccccc2)[C@@H]2C(=O)N(C)C(=O)[C@@H]21	i	i	14%	-6%
CCOC(=O)c1c(C)oc2ncnc(N3CCN(c4ccccc4)CC3)c12	i	i	23%	·
CC1CCCC(NC(=O)c2cccc(S(=O)(=O)NCc3ccccc3)c2)C1C (stereo not given)	i	i	35µM*	7%
COC(=O)CSc1nc(SCc2ccc(C)cc2)nc2c1CCCC2	i	i	-10%	-15%
CCC(C(=O)Nc1cc(OC)cc(OC)c1)n1nc(-c2ccc(C)c(C)c2)ccc1=O (stereo not given)	?	?	28µM*	·
Oc1sc(C=Nc2ccccc2)c2ccccc12	i	i	?	6%
Cc1ccc2nc(Cl)c3cc(C(=O)N4CCCC(C)C4)sc3c2c1 (stereo not given)	i	i	?	·
CNC(=O)c1c(NC(=O)c2ccc(N3C(=O)CCC3=O)cc2)sc2c1CCC(C)C2 (stereo not given)	i	·	32µM*	1%
Cc1occc1C(=O)Nc1cccc(Cl)c1Cl	i	i	11µM*	-6%
COc1cccc(CNC(=O)CN(c2ccc(C(C)C)cc2)S(=O)(=O)c2c(C)n[nH]c2C)c1	i	i	?	·
CCOC(=O)/C(=C\c1cccnc1)C(=O)c1cc(C(C)=O)c(Nc2ccccc2)s1	i	·	3.2µM*	-21%
SMILES	Abeta yeast res	FUS suppressor	TDP-43 yeast inh	aSyn rescue
Cc1ccc(-n2ncc3c(NCc4ccccc4)ncnc32)cc1	i	i	9%	-3%
N/C(=N\OC(=O)Cc1ccc(-c2ccccc2)cc1)c1ccccn1	i	i	13µM*	-1%
CCOc1ccc(N2C(=O)N(Cc3ccc(C)cc3C)c3ccccc3S2(=O)=O)cc1	i	i	21%[9.22 µM]	·
CCOC(=O)c1ccc2oc(=O)n(Cc3ccccc3)c2c1	i	i	7.9µM*	·
Cc1ccc(-c2nc3sccn3c2Nc2ccc(C)c(C)c2)cc1	i	i	12%	·
CCOc1ccc(C(=O)Nc2ccc3c(c2)OCCO3)cc1Br	i	i	18µM*	·
COc1cccc(OCc2nc3ccccc3n2Cc2ccccc2C)c1	?	i	22µM*	·
Cn1c(=O)c(-c2ccccc2[N+](=O)[O-])c(Cl)c2ccccc21	i	i	16µM*	10%
Cc1nc(N2CCN(C(=O)c3ccco3)CC2)c(C#N)c2c1CCCC2	i	i	?	7%
Nc1ccc2oc(CCc3ccccc3)nc2c1	i	i	18µM*	-1%
COc1cc(OC)c(C(=O)OCN2C(=O)c3ccccc3C2=O)cc1OC	i	i	-1%	-8%
Cc1cc(NS(=O)(=O)c2ccc3c(c2)OCCO3)no1	?	i	25%	12%
COc1cccc(C(O)c2nc(-c3ccc(Cl)cc3)cs2)c1 (stereo not given)	?	i	13µM*	10%
C[C@H]1[C@@H](NC(=O)C2CCCCC2)CC[C@@]23CCCN2C(=O)CCC[C@@H]13	·	i	·	·
O=C(C1CCCCC1)N(Cc1cccnc1)c1nc2ccc(F)cc2s1	i	i	?	·
CCCCCCCNC(=O)C1(CC2CC(c3ccc(Cl)cc3)=NO2)CCN(C(=O)CCCCCBr)CC1 (stereo not given)	i	32µM*	-3%	-5%
O=[N+]([O-])c1cccc(-c2c(-c3ccccc3)ncc3cc(F)ccc23)c1	i	i	28µM*	-14%
C#CCOCCOCCOCCNc1nc(N2CCN(C(=O)CCCCCCCCCCNC(=O)Cn3cc(C[C@@H](C)O)nn3)CC2)nc(N2CCN(C(=O)CCCCCCCCCCNC(=O)[C@@H](CCSC)n3cc(CCO)nn3)CC2)n1	i	4µM*	8%	-1%
Cc1cccc(S(=O)(=O)NC(=O)C2(C)CCN2C(=O)c2ccccc2CCc2ccccc2)c1 (stereo not given)	i	i	16µM*	-15%
CCc1ccc2nc(N3CCN(C(=O)c4ccco4)CC3)sc2c1	i	?	14µM*	·
CCOc1ccc(-c2cc(NC(=O)c3cccc(Cl)c3)c(C(=O)OC)s2)cc1	i	i	-5%	·
O=c1oc(-c2ccc(O)c(O)c2)cc2cccc(O)c12	i	i	30%	14%
COc1ccc([C@H]2CC(=O)C=C(c3ccc(C(F)(F)F)c(C(F)(F)F)c3)C2)cc1OC	i	i	6%	12%
CCOc1ccc2ncc(S(=O)(=O)c3ccccc3)c(N3CCN(c4ccccc4)CC3)c2c1	i	i	19%	-4%
Clc1ccc(SCNc2ccccc2Cl)cc1	i	i	-8%	-17%
Cc1ccc(-n2ncc(C(=O)NCc3ccc4c(c3)OCO4)c2C2CCN(C(=O)OC(C)(C)C)CC2)cc1C	i	25µM*	16%	·
CCN(Cc1ccccc1)S(=O)(=O)c1cc(Br)cc2c1N(C(=O)C1CC1)CC2	i	i	24%	·
COc1ccc2c(CC(=O)NNC(=O)c3ccc(C)cc3)coc2c1	i	i	6%	9%
CC(=O)Nc1ccc(NC(=O)C2CCCN2S(=O)(=O)c2ccc3c(c2)CCCC(=O)N3)cc1 (stereo not given)	i	i	12%	·
